Reference: PubChem BioAssay
Activity calls are given as the source filed them.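 Rule for the calls, unless noted: active = visual image review flags a hit and inhibition of aggregation exceeds 20%; inconclusive = visual hit but inhibition at or below 20%; inactive = no hit on visual image review.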

Tests used:
[1] = inhibitors of TNFa-induced NFkB p65 translocation, primary screen, imaging, HUVEC, MLSMR starter and 10KST1 sets (AID 438;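 active = inhibition above 20% together with a positive visual image hit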;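 note: compound added about 3h40 before a 20 min TNFalpha stimulation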;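 for inhibition: signal is the nuclear over cytoplasmic p65 intensity ratio per well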); conditions: HUVEC TNFa-induced p65 nuclear translocation; cell count: measured here: nuclei count (cytotoxicity indicator), at 2.08 µM; inhibition: at 2 µM, stronger effect = higher value, 0% TNFa-plus-vehicle, 100% no-TNFa wells
[2] = reduction of polyQ htt aggregates in cells – imaging, exon1htt(103Q)mCFP cells, high-content imaging, primary screen (AID 483); conditions: exon1htt(103Q)mCFP cell line, aggregate imaging, at 2 µM; inhibition of aggregation: stronger effect = higher value; nuclei count: measured here: cell count, toxicity;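 note: compound exposure lasted 3 days before fixation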;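 for nuclei count: percent of the per-plate median nuclei count of sample wells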
[3] = endothelial E-selectin expression blockers – imaging, HUVEC, immunofluorescence, MLSMR starter and 10KST1 sets, primary screen (AID 487;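 active = visually confirmed hit in the image check and inhibition above 20%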;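 for inhibition: signal is fraction of cell area covered by stained E-selectin grains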;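 for nuclei count: 100% = median nuclei count of all wells on the same plate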); conditions: HUVEC TNFalpha-induced E-selectin immunofluorescence imaging, at 2 µM; inhibition: stronger effect = higher value; nuclei count: measured here: cell number, toxicity
[4] = Primary imaging screen for DUSP6 inhibitors that restore phospho-Erk in transfected HeLa cells, chemical complementation (AID 609;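 active = compounds giving at least 50% inhibition in the cell-based MKP-3 phosphatase rescue imaging test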;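 for inhibition: phospho-Erk level distribution per well compared with pooled transfected vehicle control wells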); conditions: HeLa MKP-3 transfected, phospho-Erk imaging KS statistic, at 10 µM, cells stimulated with TPA for 15 min
[5] = molecular target: Dual specificity protein phosphatase 6 (Homo sapiens) (UniProt Q16828); assay: as above; conditions: HeLa MKP-3 transfected, phospho-Erk imaging KS statistic; at 10 µM; stronger effect = higher value; cells stimulated with TPA for 15 min
[6] = molecular target: Voltage-gated potassium channel subunit beta-2 (Rattus norvegicus) (UniProt P62483); assay: inhibitors of rat Kvbeta2 reductase activity – biochemical, NADPH fluorescence, primary screen (AID 622;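 active = fluorescence slope higher than the sample average by over 3 SD, cut at about -0.22 in these data, passing the limit was not always enough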;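 note: slope of raw intensity against log time taken from 70 to 1610 s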); conditions: recombinant KvBeta, 4-cyanobenzaldehyde reduction, at 10 µM, stronger effect = higher value
[7] = molecular target: Voltage-gated potassium channel subunit beta-2 (Rattus norvegicus) (UniProt P62483); assay: enhancers of rat Kvbeta2 NADPH turnover – biochemical, NADPH fluorescence, primary screen (AID 623;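 active = NADPH fluorescence slope more negative than the mean of all samples by about 3 SD, 99.7% confidence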;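 note: fluorescence intensity change per second fitted from 20 to 320 s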); conditions: Recombinant KvBeta, NADPH fluorescence decrease slope, 10 min; at 10 µM; stronger effect = lower value
[8] = molecular target: Muscarinic acetylcholine receptor M4 (Homo sapiens) (UniProt P08173); assay: M4-linked GIRK flux change, two-sided – cell-based, HEK293 M4/GIRK, thallium flux, BTC-AM, M4 allosteric agonist project, primary screen (AID 625;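 active = fluorescence slope after compound addition differing from the mean of all tested samples at 99.7% confidence, mostly higher but some lower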;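 note: thallium influx through GIRK channels coupled to M4 in HEK293 cells with BTC-AM dye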); conditions: at 10 µM, actives lie on both sides
[9] = inhibitors of larval lipid processing in zebrafish, primary screen, whole organism, PED6 fluorescence, gall bladder and intestine (AID 686;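 active = a full or partial loss of lipid-probe fluorescence in the fish gall bladder, intestine or both, judged by eye; inactive = no fluorescence loss, or compound toxic to the fish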;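 note: larvae 5 to 7 days old with five fish per well; signal comes from phospholipase A2 cleavage of quenched PED6 carried via bile; overnight exposure to compound and PED6 before scoring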); conditions: Zebrafish larvae PED6 lipid processing, fluorescence scoring; screened at 20 µM (by protocol)
[10] = loss of swimming-algae plug formation – whole organism, Chlamydomonas reinhardtii, WT vs cilia-less mutant, absorbance, 96-well, primary screen (AID 463189;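 active = inhibition at or above 50% relative to wild type and mutant plate controls; inactive = inhibition below 50%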;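 note: 0% = wild type cc124 cells in DMSO and 100% = ciliumless bld1 mutant cells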); conditions: Chlamydomonas reinhardtii gravitaxis, OD600 absorbance, 2 days; at 10 µM; stronger effect = higher value
[11] = blockers of RIG-like receptor reporter activation – cell-based, Sendai virus stimulus, luciferase, 10K MLSCN set, TLR/RLR signaling modifier project, primary screen (AID 602276;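 active = inhibition at or above 50% at 10 µM; inactive = inhibition below 50%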;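 note: firefly luciferase from ISG56 promoter only with Renilla not read in this screen; 0% = Sendai virus plus DMSO and 100% = medium plus DMSO without virus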); conditions: HEK293 RL24 IRF3 luciferase reporter, at 10 µM, stronger effect = higher value
[12] = TLR3 IRF3 reporter activation blockers – cell-based, poly I:C stimulus, luciferase, 10K MLSCN set, primary screen (AID 602277;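 active = inhibition of the reporter signal at or above 50%; inactive = inhibition below 50%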); conditions: HEK293-TLR3 RL24 IRF3 luciferase reporter, at 10 µM, stronger effect = higher value
[13] = measured here: cell density z-score
[14] = measured here: nuclear c-Myc green intensity z-score
[15] = measured here: nuclear pErk red intensity z-score, stronger effect = higher value

Chain of Muscarinic acetylcholine receptor M4 (Homo sapiens) (P08173 whole entry, looked up): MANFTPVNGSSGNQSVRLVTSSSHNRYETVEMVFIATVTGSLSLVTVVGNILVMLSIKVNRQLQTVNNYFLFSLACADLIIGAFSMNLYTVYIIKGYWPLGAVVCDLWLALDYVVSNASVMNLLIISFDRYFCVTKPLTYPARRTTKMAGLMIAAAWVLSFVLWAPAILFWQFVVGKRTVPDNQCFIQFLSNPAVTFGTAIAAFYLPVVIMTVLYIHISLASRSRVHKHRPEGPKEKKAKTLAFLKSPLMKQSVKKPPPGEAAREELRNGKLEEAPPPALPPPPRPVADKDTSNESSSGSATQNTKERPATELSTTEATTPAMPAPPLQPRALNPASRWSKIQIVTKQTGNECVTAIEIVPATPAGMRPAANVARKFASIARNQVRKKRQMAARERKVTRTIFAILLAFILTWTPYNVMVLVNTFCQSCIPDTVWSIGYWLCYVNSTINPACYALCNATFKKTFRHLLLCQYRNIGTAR
Chain of Voltage-gated potassium channel subunit beta-2 (Rattus norvegicus) (P62483 whole entry, looked up): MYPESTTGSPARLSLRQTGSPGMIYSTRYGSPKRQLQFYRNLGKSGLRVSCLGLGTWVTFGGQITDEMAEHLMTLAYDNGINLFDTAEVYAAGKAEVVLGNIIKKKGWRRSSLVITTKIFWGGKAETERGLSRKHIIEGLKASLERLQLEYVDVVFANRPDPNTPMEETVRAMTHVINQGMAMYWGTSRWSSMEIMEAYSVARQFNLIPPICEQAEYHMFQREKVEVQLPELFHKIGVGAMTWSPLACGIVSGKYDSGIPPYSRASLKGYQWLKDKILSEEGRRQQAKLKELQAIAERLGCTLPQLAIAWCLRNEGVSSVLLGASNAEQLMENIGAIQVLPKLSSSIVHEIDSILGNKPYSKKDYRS
Chain of Dual specificity protein phosphatase 6 (Homo sapiens) (Q16828 whole entry, looked up): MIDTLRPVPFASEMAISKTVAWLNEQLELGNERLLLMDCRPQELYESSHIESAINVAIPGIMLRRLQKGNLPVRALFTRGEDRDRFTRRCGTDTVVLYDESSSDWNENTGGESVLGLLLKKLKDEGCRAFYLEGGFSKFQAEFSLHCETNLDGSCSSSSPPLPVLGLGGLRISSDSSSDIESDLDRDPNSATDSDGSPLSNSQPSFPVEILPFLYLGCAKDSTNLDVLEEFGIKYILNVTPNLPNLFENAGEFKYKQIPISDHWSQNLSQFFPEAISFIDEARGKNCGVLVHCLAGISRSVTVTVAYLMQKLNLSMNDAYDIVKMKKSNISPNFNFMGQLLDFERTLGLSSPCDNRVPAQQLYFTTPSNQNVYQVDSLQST

Row | Structure (SMILES) | cell count [1] | inhibition [1] | inhibition of aggregation [2] | nuclei count [2] [%] | inhibition [3] | nuclei count [3] [%] | z-score [4, 13] | z-score [4, 14] | z-score [4, 15] | inhibition [5] | fluorescence slope [6] | NADPH fluorescence slope [7] | fluorescence slope [8] | outcome [9] | inhibition [10] | inhibition [11] | inhibition [12]
1 | O=S(=O)(NCc1cccnc1)c1cccc2nsnc12 | 643 | -2.6% (inactive) | -2.4% (inactive) | 125 | -80.9% (inactive) | 137 | -0.856 | 1.61 | 0.356 | -3.97% (inactive) | -0.482 (inactive) | -5e-05 (inactive) | 0.00583 (inactive) | inactive | -1.56% (inactive) | 15.1% (inactive) | 21.7% (inactive)
2 | CCOc1c(C)cc2[nH]c(CCC(=O)O)nc2c1C | 445 | 0.7% (inactive) | 8.3% (inactive) | 97.7 | -40.3% (inactive) | 116 | 1.23 | -1.62 | -1.73 | 7.42% (inactive) | -0.491 (inactive) | -3.6e-05 (inactive) | 0.00428 (inactive) | inactive | 21.6% (inactive) | 8.15% (inactive) | 8.77% (inactive)
3 | Cc1cc(C)n(C(=O)CNC(=O)C2COc3ccccc3O2)n1 (configuration not stated) | 659 | -7.8% (inactive) | -13.6% (inactive) | 105 | -92.7% (inactive) | 124 | 0.273 | -1.59 | 0.636 | 3.66% (inactive) | -0.393 (inactive) | -4.6e-05 (inactive) | 0.00449 (inactive) | inactive | 15.9% (inactive) | 15.9% (inactive) | 20.1% (inactive)
4 | c1ccc2c(c1)[nH]c1c(N3CCC4(CC3)OCCO4)ncnc12 | 543 | -0.4% (inactive) | -24.1% (inactive) | 94.4 | -72.3% (inactive) | 119 | -0.995 | 0.207 | -1.27 | -6.59% (inactive) | -0.384 (inactive) | -3.4e-05 (inactive) | 0.00574 (inactive) | inactive | -1.55% (inactive) | 2.08% (inactive) | -40% (inactive)
5 | Cn1c(=O)c2c(nc(Br)n2CCSc2ncccn2)n(C)c1=O | 606 | -12.8% (inactive) | 5.2% (inactive) | 103 | -13.4% (inactive) | 150 | 0.427 | -0.0194 | -1.04 | 21.4% (inactive) | -0.364 (inactive) | -1.4e-05 (inactive) | 0.00613 (inactive) | inactive | 36.1% (inactive) | 5.45% (inactive) | 6.81% (inactive)
6 | OCCNc1ncnc2c1c(-c1ccccc1)c(-c1ccccc1)n2Cc1ccco1 | 567 | -6.9% (inactive) | 1.6% (inactive) | 114 | 13.3% (inactive) | 91.6 | -1.86 | -1.32 | -1.52 | -2.91% (inactive) | -0.472 (inactive) | -6.4e-05 (inactive) | 0.0047 (inactive) | inactive | 46.8% (inactive) | 12.3% (inactive) | -0.125% (inactive)
7 | Cc1ccc(-n2ncc3c(N4CCN(c5ccccc5)CC4)ncnc32)c(C)c1 | 600 | -15.9% (inactive) | -1.5% (inactive) | 113 | -27.8% (inactive) | 154 | -0.444 | -0.19 | 1.79 | -12.6% (inactive) | -0.379 (inactive) | -5e-05 (inactive) | 0.00708 (inactive) | inactive | 2.19% (inactive) | 20.5% (inactive) | -19.9% (inactive)
8 | CC(O)c1n(C)c(Cl)c[n+]1C (configuration not stated) | 674 | -10% (inactive) | -4% (inactive) | 103 | -67.2% (inactive) | 134 | -2.1 | -0.307 | 2.29 | 18.6% (inactive) | -0.454 (inactive) | -4.6e-05 (inactive) | 0.0053 (inactive) | inactive | -6.3% (inactive) | 17% (inactive) | 10.8% (inactive)
9 | Cc1nc2ccccc2cc1O | 395 | -0.5% (inactive) | 21.5% (inactive) | 80.3 | -67% (inactive) | 103 | -0.53 | -0.624 | 1.27 | 1.42% (inactive) | -0.392 (inactive) | -3.6e-05 (inactive) | 0.00432 (inactive) | inactive | 53.3% (active) | 17.5% (inactive) | 27.8% (inactive)
10 | COC(=O)CNC(=O)c1c(C)cc(=O)oc1C | 481 | 1.6% (inactive) | 1.6% (inactive) | 110 | -34.9% (inactive) | 115 | 0.439 | -0.128 | -1.37 | 19.4% (inactive) | -0.336 (inactive) | -2.8e-05 (inactive) | 0.00527 (inactive) | inactive | 28.5% (inactive) | 5.18% (inactive) | 12% (inactive)
11 | CC(=Nc1cccc(O)c1)c1sc2ccccc2c1O | 745 | -2.4% (inactive) | -13% (inactive) | 96.4 | -0.7% (inactive) | 123 | 0.824 | 0.631 | -1.52 | 13.2% (inactive) | -0.303 (inactive) | -6.7e-05 (inactive) | 0.0088 (inactive) | inactive; toxic | -2.68% (inactive) | -6% (inactive) | 76.3% (active)
12 | CC(C)(C)NCc1cc2ccccc2[nH]c1=O | 585 | 4.5% (inactive) | -3.4% (inactive) | 102 | -165% (inactive) | 146 | -1.28 | 1.15 | 0.508 | 16.8% (inactive) | -0.451 (inactive) | -4.7e-05 (inactive) | 0.00463 (inactive) | inactive | 3.94% (inactive) | 12.2% (inactive) | 18.4% (inactive)
13 | COc1ccc2c(c1)C1(C)CC(C)(C)N2C(=O)N1c1ccccc1 (configuration not stated) | 585 | -8.2% (inactive) | -18.9% (inactive) | 111 | -32.4% (inactive) | 110 | 0.165 | -1.42 | -0.582 | -3.95% (inactive) | -0.461 (inactive) | -4.8e-05 (inactive) | 0.0047 (inactive) | inactive | 4.76% (inactive) | 12% (inactive) | 23.1% (inactive)
14 | Nn1c(SCC(=O)Nc2ccc3c(c2)OCCO3)nnc1C(F)(F)F | 598 | 0% (inactive) | -32.9% (inactive) | 105 | -26.1% (inactive) | 110 | 0.295 | -0.513 | -1.34 | 10.9% (inactive) | -0.426 (inactive) | -5.4e-05 (inactive) | 0.00501 (inactive) | inactive | 11.3% (inactive) | 12.4% (inactive) | 21.3% (inactive)
15 | CCCCc1nc2n[nH]c(N)c2c2c1CCCC2 | 512 | -7.9% (inactive) | -112% (inactive) | 2.8 | -85.3% (inactive) | 124 | -0.979 | 1.39 | 0.873 | 3.49% (inactive) | -0.447 (inactive) | -0.000136 (inactive) | 0.00605 (inactive) | inactive | 10.9% (inactive) | -0.43% (inactive) | 8.9% (inactive)
16 | CN(CC(O)COc1ccc(OCC(O)CN(C)C2CCCCC2)cc1)C1CCCCC1 (configuration not stated) | 605 | -1.3% (inactive) | -434% (inactive) | 67 | -149% (inactive) | 120 | -0.395 | 0.402 | 1.26 | 11.3% (inactive) | -0.384 (inactive) | -3e-05 (inactive) | 0.00666 (inactive) | inactive | 3.04% (inactive) | -47.8% (inactive) | 52.7% (active)
17 | CN(C)CC(O)COc1ccc(-c2ccc(C#N)cc2)cc1 (configuration not stated) | 626 | -1.5% (inactive) | 6.6% (inactive) | 89.7 | -19.8% (inactive) | 139 | 0.638 | -0.472 | 2.41 | -2.59% (inactive) | -0.371 (inactive) | -4.8e-05 (inactive) | 0.00456 (inactive) | inactive | 98.7% (active) | -0.588% (inactive) | -4.77% (inactive)
18 | O=C(C1CC1(c1ccccc1)c1ccccc1)N1CCOCC1 (configuration not stated) | 402 | -6.3% (inactive) | 13.6% (inactive) | 80.6 | -60.9% (inactive) | 150 | 0.0865 | -1.65 | -0.311 | -0.584% (inactive) | -0.416 (inactive) | -6.1e-05 (inactive) | 0.00482 (inactive) | inactive | 35% (inactive) | 18.5% (inactive) | 22.6% (inactive)
19 | N#C/C(C(=O)NCc1ccco1)=C1/SC(Cc2ccc(F)cc2)C(=O)N1c1ccccc1 (configuration not stated) | 598 | 4.7% (inactive) | -63.4% (inactive) | 75.6 | -13.2% (inactive) | 108 | 0.348 | 0.139 | 0.51 | -2.09% (inactive) | -0.437 (inactive) | -2.8e-05 (inactive) | 0.00419 (inactive) | inactive; toxic | -7.54% (inactive) | 11.5% (inactive) | 20.4% (inactive)
20 | COc1ccc2c(c1)[nH]c1c(=O)n(CCN(C)C)cnc12 | 660 | -3.5% (inactive) | -8.1% (inactive) | 102 | 23.1% (inactive) | 135 | -1.37 | 2.24 | -0.536 | 9.61% (inactive) | -0.449 (inactive) | -3.5e-05 (inactive) | 0.00667 (inactive) | inactive | 2.29% (inactive) | 17% (inactive) | 24.4% (inactive)
21 | COc1ccc(/C(O)=C2/C(=O)C(=O)N(CCCN(C)C)C2c2ccco2)cc1Cl (configuration not stated) | 697 | -3.7% (inactive) | -6.2% (inactive) | 110 | -9% (inactive) | 134 | 0.269 | -1.33 | -0.259 | 6.04% (inactive) | -0.426 (inactive) | -4.3e-05 (inactive) | 0.00515 (inactive) | inactive | 14.2% (inactive) | -5.81% (inactive) | -1.63% (inactive)
